Compounds with a hit are over-represented: about 4.6% of the library has one in this group of screens.
TRHR enhancer – TRH receptor (human) allosteric enhancement. AID 493056. enhancement, % at 2 µM. TRHR cells, fluo-8 calcium fluorescence, EC20 TRH enhancement. 360,000 compounds, 0.66% hits. P34981; in the data active = enhancement above about 30%; note: 0% is about no effect
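Enhancer read-out: after compound pinning and an initial kinetic agonist-mode read, an EC20 of TRH (10 nM final) was injected and fluo-8 calcium signal (Ex 480/Em 530) followed at 1 s/cycle for 100 cycles in TRHR-expressing cells.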
D1 PAM – potentiators of human D1 dopamine receptor; AID 504651; HEK293 TREx D1 cells, calcium flux, dopamine EC20 potentiation; potentiation, % at 10 µM; 360,000 compounds, 0.036% hits; in the data active = potentiation above about 30%; note: 0% is about no effect
Target sequence (P21728 whole entry, looked up): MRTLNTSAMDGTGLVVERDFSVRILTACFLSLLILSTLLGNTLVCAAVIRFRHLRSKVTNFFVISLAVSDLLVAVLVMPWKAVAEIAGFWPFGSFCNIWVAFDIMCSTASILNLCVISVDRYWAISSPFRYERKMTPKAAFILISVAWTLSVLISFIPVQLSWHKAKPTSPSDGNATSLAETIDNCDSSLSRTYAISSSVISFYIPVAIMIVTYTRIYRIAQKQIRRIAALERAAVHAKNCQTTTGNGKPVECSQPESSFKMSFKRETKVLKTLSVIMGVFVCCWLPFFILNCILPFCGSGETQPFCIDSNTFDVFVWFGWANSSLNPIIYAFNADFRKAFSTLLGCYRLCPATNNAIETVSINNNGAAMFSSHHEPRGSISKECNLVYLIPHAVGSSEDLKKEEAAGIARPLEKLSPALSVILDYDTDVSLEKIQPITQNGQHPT
D1 agonist – human D1 receptor agonism. AID 504660. 360,000 compounds, 1% hits. activation, % at 2 µM. HEK293 T-REx D1 cells, calcium flux, agonist mode; note: 0% is about no effect
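Inducible HEK293 T-REx D1 cells, force-coupled to calcium signalling, were plated at 4000 cells/well with tetracycline and held overnight at 30 C. After no-wash calcium dye loading, compound-evoked calcium rise over 180 s flagged agonists.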
D1 antagonist – antagonists of human D1 dopamine receptor. P21728. 360,000 compounds, 3.2% hits. HEK293 TREx D1 cells, calcium flux, dopamine EC80; hits give low values. activity change, negative = inhibition, % at 10 µM; in the data active = activity change below about -30%; note: % is set by controls: 0 for no effect and ±100 for the full control effect
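Tetracycline-induced HEK293 T-REx cells with force-coupled D1 receptor were loaded with a no-wash calcium dye. Compound was added after a 10 s baseline and read kinetically for 180 s; EC80 dopamine was then added and calcium flux followed another 180 s.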
TRHR agonist – TRH receptor (human) agonism; P34981; TRHR cells, calcium flux fluo-8, FDSS agonist mode; activation, % at 2 µM; 360,000 compounds, 0.18% hits; AID 493084; note: 0% is about no effect
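In this calcium-flux screen, cells bearing human TRHR are dye-loaded with fluo-8, baselined for 10 cycles, then exposed to library compounds; positive kinetic calcium responses during the agonist phase mark hits, with TRH as control.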
Active calls of the source: *. Cut-off read from the data, not from the text of the source, unless noted: active = activation above about 30%; inactive = the rest.

SMILES | TRHR enhancer | D1 PAM | D1 agonist | D1 antagonist | TRHR agonist
CCN(CC(=O)Nc1ccc(NC(C)=O)cc1)C(=O)CCN1C(=O)C2CC=CCC2C1=O (configuration not stated) | 10 | -5 | 3 | -44* | 0
CCOC(=O)c1ccc(NC(=S)NCc2ccccc2)cc1 | -1 | -17 | 22 | -56* | 1
O=C(NCc1ccc2c(c1)OCO2)c1ccc(CSCc2ccc(Cl)cc2)o1 | 1 | -2 | 17 | -34* | 1
O=C(CN1C(=O)CSc2ccc(S(=O)(=O)N3CCCC3)cc21)NCc1ccc(Cl)cc1 | 2 | 3 | 1 | -15 | 0
CCOc1ccc(CN2CCC(Cc3ccccc3)CC2)cc1 | -3 | -2 | 6 | -31* | 0
CCCCCCN1C=CC=C/C1=C\C=C(C#N)C#N | -3 | 7 | 64* | -7 | 28
COc1ccccc1NC(=O)c1ccc(NC(=O)COC(=O)C(C)C)cc1 | 34* | -5 | 2 | 3 | 0
CCOC(=O)C1CCN(C(=O)c2ccc3c(c2)sc2nc(-c4ccccc4)cn23)CC1 | -3 | 0 | 1 | -5 | 0
COc1ccccc1OCC(=O)Nc1ccc(S(=O)(=O)N(C)c2ccccc2)cc1 | -5 | -1 | 12 | -41* | 0
CCOC(=O)Cc1ccc(NC(=O)Nc2cccc(OCc3cc(=O)n4cc(C)ccc4n3)c2)cc1 | -2 | 0 | 1 | 7 | 0
COc1ccc(CCNC(=O)c2ccc(Cn3c(=O)c4ccccc4n(Cc4cccc(Cl)c4)c3=O)cc2)cc1OC | -3 | 1 | 7 | -8 | 2
Cc1ccc(NC(=O)Nc2ccno2)cc1 | -1 | -9 | 1 | -37* | 0
OC(COc1ccccc1F)CN1CCC(Cc2ccccc2)CC1 (configuration not stated) | -5 | -18 | 16 | -42* | 1
CCOc1ccc2nc(N3CCCC(C(=O)Nc4ccc(OC)cc4)C3)sc2c1 (configuration not stated) | 2 | -1 | 6 | -5 | 0
CCOc1ccc(-n2c(SCC(=O)N3CCC(C)CC3)nc3c([nH]c4ccccc43)c2=O)cc1 | 0 | 2 | 0 | -5 | 0
O=C(N1CCc2ccc(S(=O)(=O)N3CCN(S(=O)(=O)c4ccc5c(c4)OCCO5)CC3)cc2C1)C(F)(F)F | 5 | -5 | 2 | -19 | 1
O=C(OCn1nnc2ccccc2c1=O)c1ccc(O)cc1 | 2 | -3 | 3 | -8 | 0
CCS(=O)(=O)N1CCC(C(=O)NCc2ccc(F)cc2Cl)CC1 | 0 | -4 | 2 | 2 | 0
Cc1cc(CN2CCN(c3cccc(C)c3C)CC2)cs1 | 6 | -8 | 13 | 12 | 0
O=[N+]([O-])c1ccc(-c2ccc(/C=N/Nc3nc(N4CCCCC4)nc(N4CCCCC4)n3)o2)cc1 | 1 | -2 | 47* | -2 | 14
N#C/C(=C\c1ccc(O)cc1)c1nc2ccccc2o1 | -3 | -3 | 21 | -18 | 6
CC(=O)c1ccc(C(=O)Nc2sc3c(c2C(N)=O)CCN(Cc2ccccc2)C3)cc1 | -3 | -8 | 63* | -8 | 13
CCS(=O)(=O)N1CCc2cc(C(=O)Nc3cc(C(F)(F)F)ccc3Cl)ccc21 | 1 | 6 | 2 | 7 | 1
O=C(Nc1cccc(O)c1)c1cc(-c2ccccc2Cl)on1 | -11 | 4 | 8 | -36* | 0
Cc1ccccc1C(=O)Nc1cccc(-c2ccc(N3CCOCC3)nn2)c1 | -3 | -1 | 5 | -37* | -1
SMILES | TRHR enhancer | D1 PAM | D1 agonist | D1 antagonist | TRHR agonist
O=C(NCCc1csc(-c2cccc(F)c2)n1)c1cccs1 | -3 | -5 | 6 | -62* | 0
CCOc1ccc2nc(SCC(=O)c3ccccc3)sc2c1 | -13 | 2 | 22 | -43* | 4
Cc1ccc(-c2cc(-c3c(C)nn(C)c(=O)c3N)[nH]n2)cc1 | 4 | 0 | 3 | 27 | 1
COc1cccc(OCc2ccc(Cl)cc2)c1C#N | 0 | -6 | 2 | -51* | 0
COc1ccc(S(=O)(=O)Nc2cc(-c3cn4ccc(C)cc4n3)ccc2C)cc1OC | 2 | 4 | 3 | 2 | -3
COc1cc(Nc2nc(SCc3ccccc3Cl)nc3ccccc23)cc(OC)c1 | -7 | -1 | 6 | 4 | 0
COc1ccccc1C(=O)Nc1cccc(C(=O)OCc2cc(=O)n3ccsc3n2)c1 | -4 | 1 | 0 | 4 | -1
COc1ccc(CCNC(=O)CSc2cn(CCNC(=O)c3c(F)cccc3F)c3ccccc23)cc1OC | -10 | -3 | -1 | -1 | -4
CCc1ccc(CN(Cc2cn[nH]c2-c2ccc(OC)cc2)C(=O)Nc2cc(Cl)ccc2OC)cc1 | 2 | 4 | 2 | -62* | -1
O=C(Cc1ccccc1)Nc1ccccc1C(=O)N1CCCCC1 | -4 | -2 | 1 | 6 | 0
COCCNc1ccc(N2C(=O)CCCC2=O)cc1[N+](=O)[O-] | -4 | -3 | 1 | -47* | 0
CCC(C)(C)c1ccc(OCCCC[n+]2cccc(C)c2C)c(C(C)(C)CC)c1 | -3 | -15 | 146* | 20 | -1
COc1cc(NC(=O)Cn2c(-c3ccccc3)cc(C(C)=O)c2C)cc(OC)c1 | -2 | -2 | 4 | -16 | 0
CCCC1(C(=O)OCC)NC(c2ccc(O)cc2)C2C(=O)N(c3ccc4c(c3)OCCO4)C(=O)C21 (configuration not stated) | 0 | -1 | 4 | -3 | 1
Cc1ccc(C(=O)OCC(=O)N2CCCC2)cc1 | 13 | -7 | 1 | -56* | 0
CCc1ccc2[nH]c(=O)c(C(c3nnnn3Cc3ccc(OC)cc3)N3CCOCC3)cc2c1 (configuration not stated) | 4 | 4 | 0 | -44* | 0
O=C(CCn1cccc1)N1CCc2ccccc21 | 1 | -6 | -2 | -31* | 0
Cc1ccc(CNC(=O)CCCn2c(=O)c3ccccc3n(CC(=O)Nc3ccc(C)c(C)c3)c2=O)cc1 | 0 | -4 | 3 | 7 | 0
O=c1c2cc(NC(=S)N3CCC(N4CCCCC4)CC3)ccc2nc2n1CCCCC2 | -8 | -5 | 3 | -38* | 1
CCOc1cc(C(=S)N2CCOCC2)ccc1OS(=O)(=O)c1ccc(OC)cc1 | -6 | -11 | 14 | -3 | 0
COc1ccc(NC(=O)c2nnn(-c3ccc(C(C)C)cc3)c2C)c(OC)c1 | 5 | 2 | 0 | -1 | 0
O=C(CN(c1ccccn1)S(=O)(=O)c1ccc(F)cc1)Nc1ccccc1 | -8 | -5 | 0 | 6 | 0
O=C(Nc1cccc(Cl)c1)c1cc(N=Nc2ccc([N+](=O)[O-])cc2Cl)ccc1O | -3 | -9 | 21 | -54* | 1

Source: PubChem (National Center for Advancing Translational Sciences (NCATS))
